# Bioassay records: PubChem, National Center for Advancing Translational Sciences (NCATS)
# This is a sample that favours compounds with a hit; in the whole collection about 4% have one here.
# D1 ag: agonists of human D1 dopamine receptor; P21728; HEK293 T-REx D1 cells, calcium flux, agonist mode; activation, % at 2 µM; 360,000 tested, 1% active; also: 0% is about no effect
#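 Tetracycline-induced HEK293 TREx D1 cells, force-coupled to calcium signalling, were dye-loaded with a no-wash calcium kit. Compound was pin-added after a 10 s baseline. Fluorescence was read kinetically at 1 cycle/s for 180 s, with calcium rises flagged as agonism.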
# D1 PAM: enhances dopamine response at the human D1 receptor. P21728. HEK293 TREx D1 cells, calcium flux, dopamine EC20 potentiation. potentiation, % at 10 µM. 360,000 tested, 0.036% active. AID 504651; in the data active = potentiation above about 30%; also: 0% is about no effect
# Glioma ERSR ind: ER stress response induction in glioma. U87-MG GRP78 promoter luciferase reporter, 16 h. Potency, µM, inactives show top-dose activation, actives largely listed as activators. 420,000 tested, 0.02% active; active = well fitted activation curve with a large enough effect; also: potency is read from the fitted curve at half-maximal effect; series mostly up to about 76 µM; % of control where 0% means no effect; nearly all actives have a fitted effect of over 35% in size
#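 ERSR induction read as luciferase luminescence (Bright-Glo, 10 min at room temperature) in stably transfected human U87-MG glioma cells exposed to compounds for 16 h, using GRP78 as sensor.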
# TRHR agonist: activates the human TRH receptor. P34981. TRHR cells, calcium flux fluo-8, FDSS agonist mode. activation, % at 2 µM. 360,000 tested, 0.18% active. AID 493084; also: 0% is about no effect
# Target sequence (P34981 whole entry, looked up): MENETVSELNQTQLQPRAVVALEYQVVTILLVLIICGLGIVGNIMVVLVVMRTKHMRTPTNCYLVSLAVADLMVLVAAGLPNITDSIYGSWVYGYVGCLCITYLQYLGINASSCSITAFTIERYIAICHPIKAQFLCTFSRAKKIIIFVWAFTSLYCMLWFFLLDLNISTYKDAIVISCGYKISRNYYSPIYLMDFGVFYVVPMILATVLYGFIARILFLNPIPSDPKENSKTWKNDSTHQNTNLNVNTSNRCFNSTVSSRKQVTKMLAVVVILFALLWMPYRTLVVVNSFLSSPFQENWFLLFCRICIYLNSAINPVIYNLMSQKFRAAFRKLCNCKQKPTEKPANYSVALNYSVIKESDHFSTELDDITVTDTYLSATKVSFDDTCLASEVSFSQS
#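 Steps: seed TRHR cells overnight; add fluo-8 no-wash Ca dye, RT 30 min–1.5 h; record 10 s baseline; pin-transfer compounds; monitor fluorescence 1 cycle/s for the agonist window. Calcium increases flag candidate agonists.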
# TRHR enhancer: allosterically enhances the human TRH receptor; P34981; TRHR cells, fluo-8 calcium fluorescence, EC20 TRH enhancement; enhancement, % at 2 µM; 360,000 tested, 0.66% active; AID 493056; in the data active = enhancement above about 30%; also: 0% is about no effect
#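 TRHR-expressing cells loaded with fluo-8 calcium dye were read kinetically (ex 480/em 530) during compound addition, then stimulated with an EC20 of TRH (10 nM final). Enhancement of the Gq-mediated intracellular calcium response was scored.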
# D1 antagonist: human D1 dopamine receptor antagonism; activity change, negative = inhibition, % at 10 µM; HEK293 TREx D1 cells, calcium flux, dopamine EC80; active compounds read low; P21728; 360,000 tested, 3.2% active; AID 504652; in the data active = activity change below about -30%; also: % is scaled to controls: 0 for no effect and ±100 for the full control effect
#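 Inducible Hek293 Trex D1 cells (tetracycline, overnight, 30 C). Calcium dye 30–90 min RT. Antagonist mode: EC80 dopamine added after 180 s compound read.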
# The depositor's hits bear a star; nt = no result shown; ! = not confirmed by another sample. Rule as the data show it, unless noted: active = activation above about 30%; inactive = the rest.
SMILES,D1 ag,D1 PAM,Glioma ERSR ind,TRHR agonist,TRHR enhancer,D1 antagonist
COc1ccccc1-n1c(/C=C/c2ccc(O)cc2)nc2ccccc2c1=O,2,0,-6%,1,39*,-30*
CC12NC(Cc3ccccc31)c1ccccc12 (stereo unspecified),nt,nt,0%,nt,nt,nt
COc1cc2c(cc1O)[C@@H]1Cc3ccc(OC)c(O)c3CN1CC2,-1,-7,-3%,0,-2,-90*
CCc1ccccc1N1C(=O)/C(=C/c2ccc(N3CCN(C)CC3)o2)C(=O)NC1=S,71*,-4,-2%,17,12,2
COc1ccc(-n2c(O)c(/C=C3\C=Nc4ccc(Br)cc43)c(=O)[nH]c2=O)cc1,10,0,-2%,1,5,5
Nc1ccc2nonc2c1[N+](=O)[O-],92*,2,-4%,17,4,-12
CCSc1nnc(NC(=O)c2cccn(Cc3ccc(Cl)cc3)c2=O)s1,0,-1,-2%,0,-5,-35*
O=C(COc1ccc(Br)cc1)N1CCN(Cc2ccc3c(c2)OCO3)CC1,5,0,-3%,1,4,-34*
CN(C)C(=O)Oc1ccc(OCc2nc3ccccc3[nH]2)cc1,16,-8,-13%,0,-4,-48*
Cc1ccc(-c2nc3ccccc3c(=O)n2-c2nccs2)cc1,3,-3,-2%,2,-16,13
CSc1nnc([C@@H](N)Cc2ccccc2)o1,1,1,0%,0,-5,11
CN1CCN(C(=O)COc2ccc3ccccc3c2)CC1,2,-3,1%,0,3,0
CC[C@@H]1CN2CCc3cc(OC)c(OC)cc3[C@H]2C[C@@H]1C[C@@H]1NCCc2cc(O)c(OC)cc21,nt,nt,-6%,nt,nt,nt
O=C(c1cc(F)ccc1F)C1CCCN(Cc2cc(Cl)ccc2O)C1 (stereo unspecified),1,-11,-4%,0,34*,1
O=C(COc1ccc2ccccc2c1)N1CCN(C2CCN(Cc3ccccc3)CC2)CC1,26,-12,-3%,1,1,-46*
Cc1ccccc1C1=NCC(=O)N(CC(=O)N2CCCCC2)c2sc(C)c(C)c21,2,1,-2%,0,0,-3
Nc1c(C(=O)Nc2ccc(F)c(Cl)c2)sc2nc3c(cc12)N1CCC3CC1,3,-4,-6%,1,-4,0
Clc1ccc2c(c1)C(c1ccccc1Cl)=NCc1nnc(N3CCN(CCOc4ccccc4)CC3)n1-2,39*,-10,-4%,-1,13,-22
CCCCn1c(O)c(/C(C)=N/NC(=O)Nc2ccccc2)c(=O)[nH]c1=O,0,-8,3%,0,35*,0
CCC(=O)N1N=C2C3CCN(CC3)C2C1c1ccccc1 (stereo unspecified),-2,-1,-3%,0,-7,-13
CC1=NN(c2ccccc2)C(=O)C1/C=C1/C(=O)NC(=O)N(c2cc(C)cc(C)c2)C1=O (stereo unspecified),5,-1,-3%,0,-1,-37*
O=C(O)Cn1cc(/C=C2\C(=O)NC(=O)N(c3ccc(Br)cc3)C2=O)c2ccccc21,4,-5,12%,1,-12,-31*
CC(=O)Nc1nc(CCl)cs1,4,-4,-2%,2,12,-1
COc1cc(/C=C/c2nc3ccccc3c(=O)n2-c2ccccc2O)ccc1O,49*,-5,-8%,36*,10,4
N#CC(C#N)=Cc1ccc(N2CCCC2)cc1,37*,-11,-3%,6,2,-27
SMILES,D1 ag,D1 PAM,Glioma ERSR ind,TRHR agonist,TRHR enhancer,D1 antagonist
c1ccc2c(c1)[nH]c1cnccc12,0,-2,-2%,0,-4,17
COC(=O)C1=C(N)Oc2cc(C)oc(=O)c2C12C(=O)Nc1ccccc12 (stereo unspecified),3,-6,1%,0,2,14
CN1CCN(Cc2c(F)cccc2Cl)CC1,5,-6,-1%,0,7,-11
Cc1cc2c(C(C)C)c(O)c(O)c(C=O)c2c(O)c1-c1c(C)cc2c(C(C)C)c(O)c(O)c(C=O)c2c1O,34*!,-5,-14%,0,-2,3
CC(Cc1ccccc1Sc1ccccc1O)N(C)C (stereo unspecified),40*,0,-3%,2,16,-38*
C=C(C)CC1(CC)C(=O)NC(=S)NC1=O,nt,nt,-2%,nt,nt,nt
CN1[C@@H]2CC[C@H]1CC(OC1c3ccccc3CCc3ccccc31)C2 (stereo partly specified),44*,3,-3%,-1,2,-43*
Nc1c(C(=O)Nc2ccc(Br)cc2F)sc2nc3c(cc12)N1CCC3CC1,1,-5,5%,-4,5,-32*
CCN1C[C@@]2(COC)C3[C@@H](OC)[C@H]4[C@@H]1[C@@]3(C1C[C@H]3[C@H](OC(=O)c5ccccc5)C1[C@]4(OC(C)=O)C[C@H]3OC)[C@@H](OC)C[C@H]2O (stereo partly specified),nt,nt,-3%,nt,nt,nt
O=c1cccc2n1CC1CC2CN(c2ncnc3c2cnn3-c2ccccc2)C1 (stereo unspecified),4,-2,-2%,1,0,-19
CNC(=O)c1cccn(Cc2ccc(C(F)(F)F)cc2)c1=O,6,-3,13%,1,-7,1
CCOC(=O)C1C2NC(=O)N(Cc3ccccc3)C1(C)Oc1c(OC)cccc12 (stereo unspecified),3,6,-5%,0,4,5
O=C(Nc1cccc(Cl)c1)OC1CN2CCC1CC2 (stereo unspecified),22,-5,-1%,3,-6,-38*
C=C(C)C1Cc2c(ccc3c(=O)c4c(oc23)COc2cc(OC)c(OC)cc2-4)O1 (stereo unspecified),nt,nt,-4%,nt,nt,nt
O=C(N=Nc1c(O)[nH]c(=O)[nH]c1=O)C1COc2ccccc2O1 (stereo unspecified),2,-10,0%,0,-7,-37*
Cc1ccc(-n2c(O)c(C=NCc3ccccn3)c(=O)[nH]c2=S)cc1,1,-2,-2%,0,-6,2
CN(C)C(=O)Oc1ccc(C(=O)c2ccccc2)cc1,1,-8,5%,0,-12,-4
CC(C)(C)C(O)C(Oc1ccc(-c2ccccc2)cc1)n1cncn1 (stereo unspecified),nt,nt,0%,nt,nt,nt
CN1[C@@H]2CC[C@H]1CC(O[C@@H](c1ccccc1)c1ccc(Cl)cc1)C2 (stereo partly specified),nt,nt,-5%,nt,nt,nt
CCCN1CCC[C@@H](c2cccc(O)c2)C1,-2,-6,-2%,1,-5,-54*
C=CCC1C(=O)NC(=S)NC1=O,-1,-3,-6%,0,0,9
O=C(c1cc(F)ccc1F)C1CCCN(Cc2ccc3nonc3c2)C1 (stereo unspecified),0,6,-2%,-1,11,-31*
